Results reported in PubChem BioAssay AID1159580 (chemical genetic matrix, 2015).
Where “and” joins values, the source holds several entries; their conditions need not be identical. Identical values can stand only once. About 2,000 (36%) of roughly 5,500 compounds were called active. Another 18% or so got no clear call; they are omitted. Rule as the data show it: active = normalized growth mostly below about 0.91 (no sharp cut-off); inconclusive = no clear call, values can overlap the other calls; inactive = mostly above about 0.92. The list shows a part of the results.

Assay: chemical genetic growth profiling, strain panel (AID 1159580);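 also: tested at 20 µM; growth read once vehicle control cultures reached saturation at 30 °C; 1 = growth at the plate median or of vehicle wells; lower values mean less growth of the strain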
Details: growth OD

Measured: normalized growth

CN(C)CCCN1c2ccccc2CCc2ccccc21
inactive: S. cerevisiae deletion strains, locus YJR075W, strain HOC1, hits give low values 0.97 | S. cerevisiae deletion strains, locus YKL009W, strain mrt4, hits give low values 0.992 | S. cerevisiae deletion strains, locus YKL068W, hits give low values 0.992 | S. cerevisiae deletion strains, locus YKL085W, strain MDH1 (second series), hits give low values 0.987 | S. cerevisiae deletion strains, locus YKL085W, strain MDH1, hits give low values 0.987 | S. cerevisiae deletion strains, locus YKL160W, strain elf1, hits give low values 1 | S. cerevisiae deletion strains, locus YKR001C, strain vps1, hits give low values 0.988 | S. cerevisiae deletion strains, locus YKR026C, strain gcn3, hits give low values 1.01 | S. cerevisiae deletion strains, locus YKR091W, strain srl3, hits give low values 1.01 | S. cerevisiae deletion strains, locus YLL001W, strain dnm1, hits give low values 0.994 | S. cerevisiae deletion strains, locus YLL026W, hits give low values 0.999 | S. cerevisiae deletion strains, locus YLL041C, strain sdh2, hits give low values 1.01 | S. cerevisiae deletion strains, locus YLR027C, strain aat2, hits give low values 1 | S. cerevisiae deletion strains, locus YLR039C, strain RIC1, hits give low values 1.15 | S. cerevisiae deletion strains, locus YLR058C, strain SHM2, hits give low values 1 | S. cerevisiae deletion strains, locus YLR102C, strain apc9, hits give low values 0.984 | S. cerevisiae deletion strains, locus YLR113W, strain HOG1, hits give low values 1.01 | S. cerevisiae deletion strains, locus YLR221C, strain rsa3, hits give low values 0.98 | S. cerevisiae deletion strains, locus YLR258W, strain gsy2, hits give low values 0.989 | S. cerevisiae deletion strains, locus YLR262C, strain YPT6 (second series), hits give low values 1.04 | S. cerevisiae deletion strains, locus YLR262C, strain YPT6, hits give low values 1.25 | S. cerevisiae deletion strains, locus YLR268W, strain sec22, hits give low values 0.994 | S. cerevisiae deletion strains, locus YLR320W, strain mms22, hits give low values 0.991 | S. cerevisiae deletion strains, locus YLR330W, strain CHS5, hits give low values 1.01 | S. cerevisiae deletion strains, locus YLR342W, strain FKS1 (second series), hits give low values 0.997 | S. cerevisiae deletion strains, locus YLR342W, strain FKS1, hits give low values 1 | S. cerevisiae deletion strains, locus YLR357W, strain rsc2, hits give low values 1.01 | S. cerevisiae deletion strains, locus YLR370C, strain arc18, hits give low values 1.01 | S. cerevisiae deletion strains, locus YLR371W, strain rom2, hits give low values 0.987 | S. cerevisiae deletion strains, locus YLR384C, strain iki3, hits give low values 1.01 | S. cerevisiae deletion strains, locus YLR418C, strain cdc73, hits give low values 0.956 | S. cerevisiae deletion strains, locus YML016C, strain PPZ1, hits give low values 1.01 | S. cerevisiae deletion strains, locus YML032C, strain rad52, hits give low values 0.996 | S. cerevisiae deletion strains, locus YML120C, strain ndi1, hits give low values 0.992 | S. cerevisiae deletion strains, locus YML124C, strain tub3, hits give low values 0.996 | S. cerevisiae deletion strains, locus YMR058W, strain fet3, hits give low values 1.01 | S. cerevisiae deletion strains, locus YMR078C, strain ctf18, hits give low values 0.985 | S. cerevisiae deletion strains, locus YMR125W, strain sto1, hits give low values 1.01 | S. cerevisiae deletion strains, locus YMR129W, hits give low values 1 | S. cerevisiae deletion strains, locus YMR205C, strain PFK2, hits give low values 0.998 | S. cerevisiae deletion strains, locus YMR223W, strain ubp8, hits give low values 0.962 | S. cerevisiae deletion strains, locus YMR231W, strain pep5, hits give low values 0.998 | S. cerevisiae deletion strains, locus YMR263W, strain SAP30, hits give low values 1 | S. cerevisiae deletion strains, locus YMR307W, strain GAS1, hits give low values 1.09 and 0.988 | S. cerevisiae deletion strains, locus YNL067W, strain RPL9B, hits give low values 1 | S. cerevisiae deletion strains, locus YNL071W, strain lat1, hits give low values 1 | S. cerevisiae deletion strains, locus YNL128W, strain TEP1, hits give low values 1 | S. cerevisiae deletion strains, locus YNL153C, strain GIM3, hits give low values 1.01 | S. cerevisiae deletion strains, locus YNL175C, strain NOP13, hits give low values 1 | S. cerevisiae deletion strains, locus YNL183C, strain NPR1, hits give low values 0.942 | S. cerevisiae deletion strains, locus YNL197C, strain WHI3, hits give low values 1 | S. cerevisiae deletion strains, locus YNL209W, strain ssb2, hits give low values 1.03 | S. cerevisiae deletion strains, locus YNL224C, strain SQS1, hits give low values 1.05 | S. cerevisiae deletion strains, locus YNL233W, strain BNI4, hits give low values 1.01 | S. cerevisiae deletion strains, locus YNL248C, strain rpa49, hits give low values 0.988 | S. cerevisiae deletion strains, locus YNL250W, strain rad50, hits give low values 0.987 | S. cerevisiae deletion strains, locus YNL271C, strain bni1, hits give low values 0.993 | S. cerevisiae deletion strains, locus YNL298W, strain CLA4, hits give low values 1 | S. cerevisiae deletion strains, locus YNL307C, strain MCK1, hits give low values 0.982 | S. cerevisiae deletion strains, locus YNL322C, strain KRE1 (second series), hits give low values 0.997 | S. cerevisiae deletion strains, locus YNL322C, strain KRE1, hits give low values 1 and 0.979 | S. cerevisiae deletion strains, locus YNR049C, strain mso1, hits give low values 1.03 | S. cerevisiae deletion strains, locus YNR052C, strain pop2, hits give low values 0.978 | S. cerevisiae deletion strains, locus YOL006C, strain TOP1, hits give low values 0.946 | S. cerevisiae deletion strains, locus YOL012C, strain htz1 0.613 | S. cerevisiae deletion strains, locus YOL147C, strain pex11, hits give low values 0.994 | S. cerevisiae deletion strains, locus YOR001W, strain rrp6, hits give low values 1 | S. cerevisiae deletion strains, locus YOR061W, strain CKA2, hits give low values 1.01 | S. cerevisiae deletion strains, locus YOR069W, strain VPS5, hits give low values 1 | S. cerevisiae deletion strains, locus YOR070C, strain gyp1, hits give low values 1 | S. cerevisiae deletion strains, locus YOR080W, strain dia2, hits give low values 0.995 | S. cerevisiae deletion strains, locus YOR083W, strain WHI5 (second series), hits give low values 1.07 | S. cerevisiae deletion strains, locus YOR083W, strain WHI5, hits give low values 0.995 | S. cerevisiae deletion strains, locus YOR106W, strain vam3, hits give low values 0.997 | S. cerevisiae deletion strains, locus YOR136W, strain idh2, hits give low values 0.999 | S. cerevisiae deletion strains, locus YOR144C, strain elg1, hits give low values 0.992 | S. cerevisiae deletion strains, locus YOR184W, strain ser1, hits give low values 1.02 | S. cerevisiae deletion strains, locus YOR231W, strain MKK1, hits give low values 0.975 | S. cerevisiae deletion strains, locus YOR265W, strain rbl2, hits give low values 1.01 | S. cerevisiae deletion strains, locus YOR270C, strain vph1, hits give low values 0.932 | S. cerevisiae deletion strains, locus YOR290C, strain snf2, hits give low values 1 | S. cerevisiae deletion strains, locus YOR316C, strain cot1, hits give low values 0.993 | S. cerevisiae deletion strains, locus YPL051W, strain arl3, hits give low values 0.992 | S. cerevisiae deletion strains, locus YPL055C, strain LGE1, hits give low values 0.99 and 0.992 | S. cerevisiae deletion strains, locus YPL078C, strain atp4, hits give low values 1.01 | S. cerevisiae deletion strains, locus YPL106C, strain sse1, hits give low values 0.996 | S. cerevisiae deletion strains, locus YPL240C, strain hsp82, hits give low values 1 | S. cerevisiae deletion strains, locus YPL241C, strain CIN2, hits give low values 1.01 | S. cerevisiae deletion strains, locus YPL256C, strain CLN2, hits give low values 0.972 | S. cerevisiae deletion strains, locus YPR119W, strain clb2, hits give low values 0.99 | S. cerevisiae deletion strains, locus YPR141C, strain kar3, hits give low values 0.993 | S. cerevisiae deletion strains, locus YPR163C, strain tif3, hits give low values 0.982 | S. cerevisiae deletion strains, locus YPR167C, strain met16, hits give low values 0.989 | S. cerevisiae deletion strains, strain wtn01, hits give low values 0.988 | S. cerevisiae strains, strain wild type, hits give low values 1.01
